SARS PLP yeast: inhibitors of SARS-CoV papain-like protease in yeast | S. cerevisiae expressing SARS-CoV PLpro, growth rescue | Potency, µM (highest dose often 32.9 µM), for inactives: at the top dose activity, positive = growth rescue, hits mostly activators | hit rate 0.19% among 330,000 | AID 485353; calls by dose curve; further: potency means the concentration at half of the fitted maximal effect; 0% is about no effect; nearly all actives have a fitted effect of over 55% in size
Pf growth 48h: P. falciparum growth inhibition at 48 hours (one generation) | Potency, µM (top dose mostly 28.7 µM), for inactives: at the top dose activity change, negative = inhibition, usual class: inhibitors | P. falciparum luciferase growth in erythrocytes, 48 h | hit rate 5.9% among 310,000; further: potency means the concentration at half of the fitted maximal effect; on the % scale 0 is the no-effect control and ±100 the full control effect
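Parasite viability was followed by luminescence of a genomically integrated firefly luciferase. Cultures held 0.1% parasitemia at 2% hematocrit (final), incubated under 5% CO2 at 37 C.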
Pf growth 96h: P. falciparum growth inhibition at 96 hour, primary screen for plastid delayed-death inhibitors; Potency, µM (doses to about 28.7 µM), without a hit: at the top dose activity change, negative = inhibition, most hits filed as inhibitors; P. falciparum luciferase reporter growth, 96 h; hit rate 6.9% among 320,000; AID 504834; further: potency means the concentration at half of the fitted maximal effect; on the % scale 0 is the no-effect control and ±100 the full control effect
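Parasite growth measured via integrated firefly luciferase reporter in P. falciparum. Infected erythrocytes at 2% hematocrit, 0.05% parasitemia final were treated 96 hours at 37 C under 5% CO2, and luminescence was read.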
Cycloheximide cs: counter-screen hit for Shiga toxin inhibitors, cycloheximide | cell reporter, cycloheximide protein synthesis inhibition counterscreen | max response, % | hit rate 12% among 300,000; in the data active means max response mostly above about 13%, no sharp cut-off; inactive means mostly below about 14%; further: read at 38.3 µM for the half of the compounds with a filed dose; 0% is about no effect
Shiga toxin inh: Shiga toxin inhibition; Vero cells, Shiga toxin protein synthesis inhibition reporter; inhibition, % at 38.7 µM; hit rate 9.2% among 290,000; in the data active means inhibition mostly above about 28%, no sharp cut-off; inactive means mostly below about 43%; further: 0% is about no effect
AMA1-RON2 inh: disrupts binding of P. falciparum AMA1 to RON2 | Potency, µM (highest dose often 58.2 µM), for the others: top-dose activity change, negative = inhibition, usual class: inhibitors | AlphaScreen AMA1-biotinylated RON2 peptide binding | hit rate 0.2% among 360,000 | AID 720542;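 further: potency means the concentration at half of the fitted maximal effect; 0% = vehicle wells and -100% = peptide control; nearly all actives have a fitted effect of over 45% in size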
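AMA1 (3D7) with his tag at 25 nM final met compounds first, then biotinylated RON2 peptide at 25 nM; detection used donor plus acceptor beads, 10 µg/mL apiece, read by AlphaScreen after 30 min at room temperature.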
Active calls of the source: *; [ ] = another dose, or the depositor's remark. Sampled rows, rich in hits. Any-hit rate of the full collection: about 19%. Unless noted, the call rests on the fitted dose curve; in most records, active means well fitted curve in the direction sought with a large enough effect; inconclusive means small, poorly fitted or top-dose-only effect, or another doubt; inactive means no such curve, though single readings can be large; an effect the other way counts as inactive or inconclusive.

Screening CCOC(=O)c1cc(S(=O)(=O)N2CCN(C3CCCCC3)CC2)cn1C returned SARS PLP yeast -7.2%, Pf growth 48h -2.6%, Pf growth 96h 82.0%, Cycloheximide cs 0.7, Shiga toxin inh -13.2 and AMA1-RON2 inh -11.1%.
`CCOC(=O)c1ccc(S(=O)(=O)N2CCN(C3CC(=O)N(c4ccccc4C(F)(F)F)C3=O)CC2)cc1` (stereo unspecified) gave SARS PLP yeast -0.4%, Pf growth 48h 13.1µM*, Pf growth 96h 11.7µM* and AMA1-RON2 inh -6.6%.
Screening Cc1ccc(OCC(=O)Nc2ccccc2F)cc1 returned AMA1-RON2 inh 35.9%.
CC(NC(=O)CN1C(=O)NC2(CCCCCCC2)C1=O)c1ccccc1 (stereo unspecified) was read as SARS PLP yeast -1.6% and AMA1-RON2 inh 10.4%[11.6 µM].
For CC(=O)NCc1cc(Cl)c2cccnc2c1O the results were SARS PLP yeast -1.8%, Pf growth 48h inconclusive and Pf growth 96h -11.9%.
COCCCNC(=O)c1sc2ncnc(N3CCc4ccccc4C3)c2c1C was read as SARS PLP yeast -6.9%, Pf growth 48h inconclusive, Pf growth 96h 6.57µM*, Cycloheximide cs 11.6*, Shiga toxin inh 8.7 and AMA1-RON2 inh 9.2%.
`CCO[C@H]1OC(C(=O)N2CCN(Cc3ccc4c(c3)OCO4)CC2)=C[C@@H](c2csc3ccccc23)[C@@H]1CCCO` gave SARS PLP yeast 0.5%, Pf growth 48h 11.7µM*, Pf growth 96h inconclusive, Cycloheximide cs 1.1, Shiga toxin inh 3.6 and AMA1-RON2 inh -14.3%.
`COc1ccccc1N1CCN(/N=C/c2cccc(OC)c2OC)CC1` gave SARS PLP yeast -0.5%, Pf growth 48h 13.9%, Pf growth 96h 18.9%, Cycloheximide cs 15.3*, Shiga toxin inh 61.3* and AMA1-RON2 inh -28.5%.
Screening O=C(O)c1c(C(=O)N2N=C3/C(=C/c4ccccc4)CCCC3C2c2ccccc2)cccc1[N+](=O)[O-] (stereo unspecified) returned SARS PLP yeast -0.4%, Pf growth 48h inconclusive, Pf growth 96h -33.3%[5.75 µM], Cycloheximide cs 3.0, Shiga toxin inh -8.6 and AMA1-RON2 inh 25.1%.
`CCOC(=O)c1sc(C)c2c(=O)n(CCCN3CCOCC3)cnc12` gave SARS PLP yeast -0.8%, Pf growth 48h 14.9%, Cycloheximide cs 0.4, Shiga toxin inh -4.2 and AMA1-RON2 inh 1.4%.
Cc1cc(C)c(C(=O)c2ccc(C(=O)N(C(C)C)C(C)C)cc2)c(C)c1 was read as SARS PLP yeast -8.9%, Pf growth 96h inconclusive, Cycloheximide cs 1.5, Shiga toxin inh 5.2 and AMA1-RON2 inh -2.3%.
Screening CCOc1ccc2nc(SCC(=O)Nc3nonc3C)[nH]c2c1 returned SARS PLP yeast 0.1%, Pf growth 48h 25.5%, Pf growth 96h inconclusive, Cycloheximide cs 9.6, Shiga toxin inh 44.8 and AMA1-RON2 inh -19.2%.
Oc1c(C(Nc2nccs2)c2ccc(C(F)(F)F)cc2)ccc2cccnc12 (stereo unspecified) was read as SARS PLP yeast -26.4%, Pf growth 48h 0.37µM*, Pf growth 96h -72.9%, Cycloheximide cs -2.1, Shiga toxin inh 20.3 and AMA1-RON2 inh 1.1%.
For Cc1ccc(S(=O)(=O)c2cc3ccccc3nc2N)cc1 the results were SARS PLP yeast 5.1%, Pf growth 48h inconclusive, Pf growth 96h 9.28µM*, Cycloheximide cs 9.8, Shiga toxin inh -6.6 and AMA1-RON2 inh 5.2%.
O=[N+]([O-])c1cccc(/C=N/N=C\c2ccccc2)c1 was read as SARS PLP yeast -3.8%, Pf growth 48h -10.1%, Pf growth 96h 13.1µM*, Cycloheximide cs 36.2*, Shiga toxin inh 56.2* and AMA1-RON2 inh -6.3%.
`c1ccc(Cn2c(-c3cncs3)nc3ccccc32)cc1` gave SARS PLP yeast -26.6%, Pf growth 48h 16.1%, Cycloheximide cs 60.4*, Shiga toxin inh 46.6 and AMA1-RON2 inh 11.5%.
CC(C)NC(=O)CCCc1c[nH]c2ccccc12 was read as SARS PLP yeast -5.8%, Pf growth 48h 26.1%, Pf growth 96h 7.2%, Cycloheximide cs 4.1, Shiga toxin inh 41.5 and AMA1-RON2 inh -3.1%.
